A selection: hits, their analogues and other compounds. The true share with any hit is near 1.5%.
GALK inhibitor – galactokinase (human) inhibition. Purified GALK, Kinase-Glo residual ATP luminescence. P51570. Potency, µM (highest dose often 57.5 µM), for the others: at the top dose activity change, negative = inhibition, actives largely listed as inhibitors. 0.007% of 270,000 active; further: potency means the concentration at half of the fitted maximal effect
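Human GALK (5 nM) with 35 uM ATP and 100 uM galactose in 20 mM HEPES pH 8.0, 5 mM MgCl2, 60 mM NaCl, 1 mM DTT, 0.01% BSA. After 1 h at room temperature, leftover ATP was read by Kinase-Glo Plus luminescence.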
PI4K2A block – PI4K2A (human) kinase inhibition | Q9BTU6 | purified PI4K2A, ADP-Glo luminescence, 1 h; stronger effect = lower value | AID 1346378 | activity change, negative = inhibition, % at 76.9 µM | 0.13% of 420,000 active; in the data active means activity change below about -50%; inconclusive means mostly about -30% to -49%;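 further: -100% = wells without enzyme as full effect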
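Compounds are screened against recombinant PI4K2A using PI as substrate and ATP, the latter dispensed at 300 microM. Reactions run one hour at ambient temperature before ADP-Glo detection; full inhibition defined by wells lacking enzyme.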
TrxR1 inh – blocks rat thioredoxin reductase 1; O89049; recombinant rTrxR1, NADPH fluorescence consumption, selenite substrate; Potency, µM (top dose mostly 114 µM), for the others: top-dose activity change, negative = inhibition, actives largely listed as inhibitors; 1% of 390,000 active; AID 588453; further: potency means the concentration at half of the fitted maximal effect; nearly all actives have a fitted effect of over 65% in size
Target sequence (O89049 whole entry, looked up): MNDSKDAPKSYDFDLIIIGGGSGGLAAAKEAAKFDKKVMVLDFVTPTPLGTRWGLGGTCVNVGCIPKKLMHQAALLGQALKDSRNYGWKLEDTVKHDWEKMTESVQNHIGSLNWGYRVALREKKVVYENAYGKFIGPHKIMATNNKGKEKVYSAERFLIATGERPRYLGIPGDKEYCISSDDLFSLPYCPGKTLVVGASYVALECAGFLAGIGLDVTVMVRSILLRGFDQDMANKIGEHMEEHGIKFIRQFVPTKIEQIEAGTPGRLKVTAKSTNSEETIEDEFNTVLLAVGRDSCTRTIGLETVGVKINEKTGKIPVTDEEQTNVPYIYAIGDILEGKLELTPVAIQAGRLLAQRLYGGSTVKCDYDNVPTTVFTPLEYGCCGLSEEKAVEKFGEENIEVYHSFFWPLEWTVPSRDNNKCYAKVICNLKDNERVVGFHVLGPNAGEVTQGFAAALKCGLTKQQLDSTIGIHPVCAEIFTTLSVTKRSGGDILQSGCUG
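Rat TrxR1 (90 nM in the dispensed reagent) was pre-reduced with 400 uM NADPH for 5 min at room temperature, then incubated with compound for 15 min. After 400 uM selenite was added, NADPH fluorescence (Ex 340/Em 450 nm) was followed for 8 min.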
TrxR1 substrate – substrates of rat thioredoxin reductase 1. O89049. purified TrxR1 substrate turnover, NADPH consumption readout. Potency, µM (highest dose often 114 µM), for the others: at the highest dose activity change, negative = substrate turnover. 0.01% of 390,000 active. AID 588456; further: potency means the concentration at half of the fitted maximal effect; nearly all actives have a fitted effect of over 50% in size
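Rat TrxR1, dispensed at 90 nM, was prereduced with 400 uM NADPH (final) for 5 min at ~22 deg C, then incubated with compound 15 min before 400 uM selenite. A first-read NADPH fluorescence drop versus no-compound background flagged substrates.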
Giardia kill – kills Giardia lamblia; Giardia lamblia trophozoite viability; 0.15% of 340,000 active; activity change, % at 7.66 µM, hits read low; in the data active means activity change below about -80%; inconclusive means between about -30% and that limit;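 further: parasites exposed to compound for two days anaerobically before the ATP read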
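Viability, read as ATP luminescence: trophozoites at 100 cells/well, compound added, 48 hrs anaerobic at 37 deg C, then 15-30 min room-temperature development before reading.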
Coupling enz – coupling enzyme interference in Giardia aldolase counter-screen | coupling enzyme system counterscreen, AmpLite Red fluorescence | 0.67% of 290,000 active | activity change, negative = inhibition, % at 58.2 µM, hits read low; in the data active means activity change below about -30%
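Activity here indicates interference with the coupling reaction, not aldolase inhibition. Compounds at 57.5 uM final met coupling enzymes for 10 min at RT; substrate and AmpLite Red detection followed, with a 525/598 nm fluorescence read after 20 min.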
An asterisk follows results filed as active; ? = inconclusive; . = not tested or not shown; [ ] = remark or other dose. Unless noted, the call rests on the fitted dose curve; in most records, active means well fitted curve in the direction sought with a large enough effect; inconclusive means small, poorly fitted or top-dose-only effect, or another doubt; inactive means no such curve, though single readings can be large; an effect the other way counts as inactive or inconclusive. Unless noted, on the % scale 0 is the no-effect control and ±100 the full control effect.

SMILES	GALK inhibitor	PI4K2A block	TrxR1 inh	TrxR1 substrate	Giardia kill	Coupling enz
O=C1Nc2ccccc2C1=Nc1cccc([N+](=O)[O-])c1	.	3	1%[2.29 µM]	6%[57.1 µM]	-7	-1
COc1cc(OC)c(C2CC(=O)N3CN(c4ccccc4)CSC3=C2C#N)cc1OC (centres undefined)	0%	-6	32µM*	-17%	-12	-24
COc1cc2nc(CCc3nc4cc(OC)c(OC)cc4[nH]3)[nH]c2cc1OC	.	.	18%	2%	.	.
COc1ccc(S(=O)(=O)N/N=C\c2ccc([N+](=O)[O-])o2)c(OC)c1	-7%	6	35µM*	-15%	-29	.
Cc1ccc(Cl)cc1NC1=C/C(=N\S(=O)(=O)c2cccs2)c2ccccc2C1=O	-1%	?	-22%	-4%	2	-46*
COc1cccc(C(=O)n2ccc3ccc(-c4ccc5ccn(Cc6ccc(C#N)cc6)c5c4)cc32)c1	.	-5	.	.	.	.
C=CCOc1c(Br)cc(CNc2ccc(NC(=O)C(C)C)c(OC)c2)cc1OCC	.	4	-35%	-18%	-1	-50*
COc1ccc2c(c1)C(=O)[C@H](OC(=O)N[C@H]1CCCc3ccccc31)[C@@H](c1ccc(OC)c(Br)c1)O2	.	.	.	.	.	0
O=[N+]([O-])c1cncn1CCN1CCOCC1	.	0	12%[11.4 µM]	6%[11.4 µM]	-91*	.
C=CCOc1ccc(C(c2c(O)nc(SC)[nH]c2=O)c2c(O)nc(SC)[nH]c2=O)cc1	.	-11	7.9µM*	8%	5	.
CCN(CC)S(=O)(=O)c1cccc(NC(=O)COC(=O)/C=C/c2ccco2)c1	3%	1	?	-10%	-21	2
CCOC(=O)Nc1c(O)ccc2oc(C)c(-c3ccccc3)c12	-1%	6	8%	7%[57.1 µM]	-11	-57*
CCOc1ccccc1NC(=O)Cn1nc(-c2ccco2)ccc1=O	-1%	-1	32µM*	3%	-6	-2
Cc1ccc(S(=O)(=O)/N=C(/NC(=S)Nc2ccccc2)c2ccccc2)cc1	-3%	-3	8.9µM*	1%	1	3
COc1ccc(Nc2cnn(-c3nc4ccccc4s3)c(=O)c2Cl)cc1	-1%	-27	3.2µM*	-2%	-28	1
CC1=C/C(=C/N(C)C)C(=O)O1	1%	3	-28%	-5%	-2	-2
Cc1cc(C)nc(NS(=O)(=O)c2ccc(Br)s2)c1	2%	0	-10%	3%	11	-36*
Nc1cc2sc(-c3ccc(C(=O)O)cc3)nc2cc1Cl	6%	-76*	?	286%	?	-4
CSc1ncc(Cl)c(C(=O)Nc2ccc(C)c(C)c2)n1	2%	-2	23%	4%	5	-1
CC1CC=CC2C1C(=O)N(Cc1ccccc1)C2c1ccc(-c2ccc(N(C)C)cc2)cc1F (centres undefined)	.	.	83%	125%	1	-3
CCCN(CCC)CC(O)CN(c1ccccc1)S(=O)(=O)c1ccc(C)cc1 (centres undefined)	1%	2	12%[57.1 µM]	3%[57.1 µM]	0	3
Cc1cc(=O)n(-c2ccc(C(=O)O)cc2)[nH]1	1%	-56*	45%	2%	14	5
COc1ccc(NC(=O)c2cnc3sc(N4CCOCC4)nn3c2=O)c(OC)c1	.	2	27%[57.1 µM]	10%[57.1 µM]	.	.
Cc1ccnc2c(Cl)c(Cl)ccc12	.	.	5%	4%	.	.
NC(=O)COc1ccc(/C=C2\C(=O)ON=C2c2ccccc2)cc1	.	3	28µM*	-8%	-9	.
SMILES	GALK inhibitor	PI4K2A block	TrxR1 inh	TrxR1 substrate	Giardia kill	Coupling enz
C/C(CC(=O)Nc1ccccn1)=N\NC(=O)c1ccc([N+](=O)[O-])cc1Cl	6%	-17	5%[57.1 µM]	8%[57.1 µM]	10	3
O=C(NCc1ccco1)Nc1ccc(Br)cc1	-1%	1	5%	7%[57.1 µM]	-19	-1
CCOc1ccc(NC(=O)Nc2cc(C)ccc2F)cc1	9%	-64*	0%[57.1 µM]	-1%[57.1 µM]	-2	3
c1ccc2[nH]c(NCCCc3cnc[nH]3)nc2c1	.	.	.	.	.	1
CCCCNC(=O)CSc1nc2ccc(N3CCOCC3)cc2c(=O)n1CCc1ccccc1	-3%	-2	6%	5%	1	-37*
COc1ccc2cc(C3CC(c4ccco4)=NN3S(C)(=O)=O)c(Cl)nc2c1 (centres undefined)	-2%	-6	50µM*	1%	-1	4
C#CCOCCOCCOCCNc1nc(N2CCOCC2)nc(N2CCN(C(=O)[C@H](CCC(=O)O)n3cc(C(N)CO)nn3)CC2)n1 (some centres undefined)	.	-29	.	.	.	.
Cc1c[nH]c2cccc(OCC(O)CNC(C)(C)C)c12 (centres undefined)	2%	-6	29%	11%	1	-35*
O=C(NCc1ccccc1Cl)O[C@H]1CC[C@@]23CCCN2C(=O)CCC[C@H]3C1	.	-4	.	.	.	.
Cc1[nH]n(-c2ccccc2)c(=O)c1C(c1ccc(C(=O)O)cc1)c1c(C)[nH]n(-c2ccccc2)c1=O	1%	-20	-31%	-2%	-16	13
C/C(=C\C(=S)Nc1ccccc1)Nc1ccc2ccccc2c1	.	0	?	39%	2	-37*
Cn1cnc([N+](=O)[O-])c1Oc1ccc2ccccc2c1	0%	-1	4µM*	11%[11.4 µM]	-14	-7
CCCSc1ccccc1C(=O)N1CCN(C(=O)c2ccco2)CC1	6%	1	-35%	-1%	16	.
CCCCN(C(=O)CN1CC(C)OC(C)C1)c1c(N)n(CC(C)C)c(=O)[nH]c1=O (centres undefined)	1%	-1	6%[57.1 µM]	-8%	0	5
Cc1cccc(NCCC(=O)c2ccc(Br)cc2)c1	-2%	7	25µM*	-3%	-5	-2
Cc1ncc([N+](=O)[O-])n1CCOC(=O)c1ccccc1	-2%	0	-1%	-4%	-100*	4
COc1ccccc1C=C1CCc2ccccc2C1=O	.	-63*	.	.	.	.
COc1ccc2c(c1)Cc1sc(NC(=O)c3ccccc3)nc1-2	-1%	?	-8%	3%	15	-36*
O=C(NC1CCC(O)CC1)c1ccc(-c2ccc([N+](=O)[O-])cc2)o1 (centres undefined)	-3%	-1	3.2µM*	-2%	?	2
CC(C)NS(=O)(=O)c1cc(C(F)(F)F)ccc1/C=C/C(=O)O	.	.	?	2%	.	.
COc1ccc2c(c1)CCCN2C(=O)C1CCCN(S(=O)(=O)c2cc(OC)ccc2OC)C1 (centres undefined)	.	-5	.	.	.	.
